This is an account of results in PubChem BioAssay (EPA / NIEHS).

Read-out in experiment [1]: Secreted IgG (sIgG), gene 3500
Kind of experiment: BSK_BT_sIgG: BioMAP Diversity Plus: BT Assay for Secreted IgG (sIgG) Biomarker Activity (AID 2284226). The note with it: primary human B cells with PBMC. A digest of the protocol: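 ELISA quantitation of secreted IgG from human B cells co-cultured with PBMC, sampled 24 h post-dosing. Values fitted relative to DMSO vehicle as baseline, positive fitting direction.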

Experiment [2] is described as follows: BSK_BT_Bcell_Proliferation: Viability Assessment in the BioMAP Diversity Plus: BT Assay for B cell Proliferation (AID 2284227). The settings on record: primary human B cells with PBMC. The method, boiled down: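 SRB-based protein staining (0.1% SRB after 10% TCA fixation, 560 nm) quantifies proliferation in human B cells co-cultured with PBMC, 72 h post-dosing, with signal gain scored relative to DMSO negative control.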

Read-out in experiment [3]: Interleukin 6 (IL6), IL6 (gene 3569)
As to the kind of experiment: BSK_BT_xIL6: BioMAP Diversity Plus: BT Assay for Interleukin 6 (IL6) Biomarker Activity (AID 2284228). The note with it: primary human B cells with PBMC. The method, boiled down: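 Readout: secreted IL-6 via Luminex xMAP multiplex, 24 h post-dosing. System: primary human B cells co-cultured with PBMC. Signal change scored relative to DMSO vehicle, positive fitting direction.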

Read-out in experiment [4]: Interleukin 17A (IL17A), IL17A (gene 3605)
Kind of experiment: BSK_BT_xIL17A: BioMAP Diversity Plus: BT Assay for Interleukin 17A (IL17A) Biomarker Activity (AID 2284229). The note with it: primary human B cells with PBMC. A digest of the protocol: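 Luminex xMAP readout of secreted IL-17A; human B cell + PBMC co-culture; 24 h post-dose; positive-direction fit vs DMSO negative control.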

Read-out in experiment [5]: Vascular cell adhesion molecule 1 (VCAM1), VCAM1 (gene 7412)
Kind of experiment: BSK_MyoF_VCAM1: BioMAP Diversity Plus: MyoF Assay for Vascular cell adhesion molecule 1 (VCAM1) Biomarker Activity (AID 2284231). The settings on record: primary human lung fibroblasts. The method, boiled down:
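MyoF system, lung fibroblasts; 24 h post-dose; VCAM-1 by ELISA; gain-of-signal fit vs DMSO baseline.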

A short description of experiment [6]: CCTE_Mundy_HCI_Cortical_NOG_NeuriteCount: CCTE's Neurite Outgrowth Assay in rat cortical cells for Neurite Count, Mundy Lab (AID 2284212).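 Note: cells fixed about two days after chemical exposure began.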 A digest of the protocol: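 Rat cortical primary cells; compound added 2 h post-plating, 1/10 dilution of working solution. Anti-betaIII-tubulin/AF488 ICC; ArrayScan neurite count vs DMSO.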
The nature of experiment [7]: CCTE_Mundy_HCI_Cortical_NOG_NeuriteLength: CCTE's Neurite Outgrowth Assay in rat cortical cells for Neurite Length, Mundy Lab (AID 2284213).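 Note: neurites imaged about 48 to 50 h after chemical exposure began.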 A digest of the protocol: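 First, rat primary cortical cells were plated and, 2 h later, given test chemical as a 1/10 dilution. Finally, βIII-tubulin immunostaining enabled automated imaging of neurite length.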
Experiment [8] in a line: CCTE_Mundy_HCI_Cortical_Synap_Neur_Matur_NeuriteLength: CCTE's Synaptogenesis and Neurite Maturation Assay in rat cortical cells for Neurite Length, Mundy Lab (AID 2284214). A digest of the protocol: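 Neurite length quantified by automated high-content imaging of MAP2, synaptophysin and Hoechst staining. Rat cortical cells received chemical from DIV 7 to DIV 12 […], glial growth arrested by AraC at DIV 5; DMSO baseline.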

The nature of experiment [9]: CCTE_Mundy_HCI_Cortical_Synap_Neur_Matur_NeuriteSpotCountPerNeuron: CCTE's Synaptogenesis and Neurite Maturation Assay in rat cortical cells for Neurite Spot Count per Neuron Count, Mundy Lab (AID 2284215). The method, boiled down:
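Read-out: neurite-associated synaptophysin puncta per neuron, imaged by high-content analysis after MAP2, synaptophysin and Hoechst staining. Rat primary cortical cultures, dosed DIV 7 through DIV 12; DMSO served as baseline.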

Experiment [10] can be described thus: CCTE_Mundy_HCI_Cortical_Synap_Neur_Matur_SynapseCount: CCTE's Synaptogenesis and Neurite Maturation Assay in rat cortical cells for Synapse Count, Mundy Lab (AID 2284218). The method, boiled down: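 High-content imaging of synaptophysin puncta per MAP2-positive neuron (Hoechst nuclei) in rat cortical cells exposed DIV 7–12 after glial arrest with AraC at DIV 5; decrease relative to DMSO scored.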

Experiment [11] is described as follows: CCTE_Mundy_HCI_Cortical_Synap_Neur_Matur_NeuriteCount: CCTE's Synaptogenesis and Neurite Maturation Assay in rat cortical cells for Neurite Count, Mundy Lab (AID 2284222).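 For outcome: exposure from day 7 to day 12 in vitro with readout at day 12.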 A digest of the protocol:
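Chemical exposure runs DIV 7–12 in rat cortical cultures, glia suppressed by AraC at DIV 5; measurement is at DIV 12. Imaging-derived neurite counts are fitted against DMSO baseline.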

Experiment [12] in a line: CCTE_Mundy_HCI_Cortical_Synap_Neur_Matur_CellBodySpotCount: CCTE's Synaptogenesis and Neurite Maturation Assay in rat cortical cells for Cell Body Spot Count, Mundy Lab (AID 2284223). The method, boiled down:
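Read-out: cell body-associated synaptophysin puncta per neuron, imaged after MAP2, synaptophysin and Hoechst staining. Rat cortical cells, AraC DIV 5, chemical dosing DIV 7, fixation DIV 12. Activity fitted in positive direction relative to DMSO baseline.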

Experiment [13] is described as follows: CCTE_Mundy_HCI_hNP1_Pro_ResponderAvgInten: CCTE's Proliferation Assay in human neuroprogenitor cells, Mundy Lab (AID 2284224; active = hit-call score of the fitted dose curve at least 0.9, where 1 is the maximum;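 note: human neural progenitor cells hNP1 derived from WA09 embryonic stem cells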). A digest of the protocol: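 Proliferation read as average intensity of BrdU-positive cells, imaged at 26.25 h post-dosing: chemical exposure started after 40–44 h culture, BrdU during final 4 h, paraformaldehyde fixation. Positive-direction fit relative to DMSO.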

Experiment [14] in a line: UKN4_HCS_LUHMES_cell_viability: Viability Assessment in the University of Konstanz (UKN) Leist Lab Neurite Outgrowth Assay in human LUHMES cells (UKN4) (AID 2284232). A digest of the protocol: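 Viability was read by high-content imaging of calcein-AM/H-33342-stained cells after 24 h toxicant exposure, staining included. Cells: human LUHMES on day 2 of dopaminergic differentiation, dosed shortly after attachment; DMSO baseline, bidirectional curve fitting.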

A short description of experiment [15]: UKN2_HCS_IMR90_cell_viability: Viability Assessment in the University of Konstanz (UKN) Leist Lab Neural Crest Cell Migration Assay in human induced IMR90 Pluripotent Stem Cells (UKN2) (AID 2284233).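 Note: cells exposed to compound for 24 h after a 24 h migration phase.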 A digest of the protocol:
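Viability read as calcein-AM fluorescence by high-content imaging, Hoechst co-stain, 30 min. Human iPSC (IMR90) neural crest cells had migrated 24 h into stopper-defined gaps before 24 h chemical exposure. Fitted bidirectionally relative to DMSO.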

Experiment [16] in a line: CCTE_Mundy_HCI_hN2_NOG_NeuriteCount: CCTE's Neurite Outgrowth Assay in human hN2 cells for Neurite Count, Mundy Lab (AID 2284219; active = hit-call score of the fitted dose curve at least 0.9, where 1 is the maximum). The method, boiled down: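 In this morphology assay, hNP1-derived neurons received test chemical 2 h post-plating and were fixed two days later in warm paraformaldehyde/sucrose containing Hoechst 33342. Neurites, labelled by rabbit anti-βIII-tubulin (1:800) and Alexa Fluor-488 (1:500), were counted automatically.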

Experiment [17] in a line: CCTE_Mundy_HCI_hN2_NOG_NeuriteLength: CCTE's Neurite Outgrowth Assay in human hN2 cells for Neurite Length, Mundy Lab (AID 2284220; active = hit-call score of the fitted dose curve at least 0.9, where 1 is the maximum). The method, boiled down: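 Read-out is neurite length from high-content imaging of βIII-tubulin/Alexa Fluor-488-labelled neurons, referenced to DMSO controls.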
Experiment [18] can be described thus: CCTE_Mundy_HCI_hN2_NOG_NeuronCount: CCTE's Neurite Outgrowth Assay in human hN2 cells for Neuron Count, Mundy Lab (AID 2284221; active = hit-call score of the fitted dose curve at least 0.9, where 1 is the maximum). A digest of the protocol: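 Read-out is the number of betaIII-tubulin-positive neurons imaged by automated high-content analysis, with DMSO as negative control.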
Experiment [19] is described as follows: TAMU_PeakParms_SingleDonor1434_Chronotropy: Texas A&M University (TAMU) 1.5-hr Human Induced Pluripotent Stem Cell (iPSC)-derived Cardiomyocytes Calcium (Ca+2) Flux Assay for Cardiotoxicity: Chronotropy (changes in peak frequency) (AID 2284217). The settings on record: actives raise or lower the signal. The method, boiled down:
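Beat frequency of single-donor iPSC cardiomyocytes was recorded through a calcium-sensitive dye 1.5 hours after exposure to four concentrations up to 100 uM. An EC05 point of departure was derived.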

The nature of experiment [20]: TAMU_HCS_1.5hr_SingleDonor1434_Cytotoxicity: Cytotoxicity Assessment using High-content Screening (HCS) Fluorescent Imaging for the Texas A&M University (TAMU) 1.5-hr Human Induced Pluripotent Stem Cell (iPSC)-derived Cardiotoxicity Assay (AID 2284234; active = hit-call score of the fitted dose curve at least 0.9, where 1 is the maximum). The method, boiled down: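 Nuclear counts from Hoechst 33342 imaging define cytotoxicity here, with EC10 (10% cell-count loss relative to DMSO) as point of departure. iPSC cardiomyocytes received 0.2-100 uM test chemical in 0.5% DMSO for 1.5 h at 37 C.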

The AC50 is the concentration giving half of the maximal activity seen.

“And” between values parts separate entries of the source, which are not always exact repeats. Equal entries are not always repeated. Results filed as inconclusive are left out. Where a structure was tested more than once in an assay, its records may differ in their call. The source made the active and inactive calls. Rule for the calls, unless noted: active = hit-call score of the fitted dose curve at least 0.9, where 1 is the maximum; inactive = score below 0.9.

As for `COP(=S)(OC)Oc1cc(Cl)c(Cl)cc1Cl`, the AC50 was 34.3 µM (active) in experiment [1] and 31.1 µM (active) in experiment [5]. In addition, the result in [2], in experiment [3] and in [4] was inactive.

Take `O=C(OC1CCCCC1)c1ccccc1C(=O)OC1CCCCC1`: the AC50 in experiment [1] is 34.2 µM (active); in experiment [2], 31.7 µM (active); in experiment [3] it was 28.3 µM (active); in experiment [4] it was 20.9 µM (active); in experiment [5], 20.9 µM (active).

In the case of `CCOP(=S)(OCC)Oc1ccc(S(C)=O)cc1` (stereo not drawn), the outcome in [1], in experiment [2], in [3], in [4] and in experiment [5] was inactive.

For the compound `C=C(C)C(=O)[O][Sn]([CH2]CCC)([CH2]CCC)[CH2]CCC`, the AC50 in [6] was 123 nM (active); in experiment [7], 89.3 nM (active); in experiment [8], 161 nM (active); in experiment [9], 59.7 nM (active); in experiment [10], 67.2 nM (active); in experiment [11], 0.223 µM (active). The half-maximal activity concentration (AC50) in experiment [12] is 0.142 µM (active); in [13] it was 249 nM (active); in experiment [14], 0.181 µM (active); in [15], 0.272 µM (active).

Consider `COP(=O)(OC)O/C(=C\Cl)c1cc(Cl)c(Cl)cc1Cl`, for which the AC50 is 34 µM (active) and 32.9 µM (active) in experiment [6]; 32.5 µM (active) and 31.3 µM (active) in experiment [7]; 6.28 µM (active) in [16]; 5.52 µM (active) in [17]; 7.22 µM (active) in experiment [18]; 67000 nM (active) in experiment [13]. The compound was classed as inactive in experiment [8], in [9], in experiment [10], in experiment [11], in experiment [12] and in experiment [15].

Consider `CCOP(=S)(OCC)Oc1nc(Cl)c(Cl)cc1Cl`, for which the half-maximal activity concentration (AC50) in [6] is 32400 nM (active); in experiment [7], 32 µM (active) and 33.4 µM (active); in experiment [8], 31.2 µM (active) and 29 µM (active); in experiment [9] it was 50 µM (active) and 24.7 µM (active); in experiment [10] it was 50 µM (active) and 27.4 µM (active); in experiment [16] it was 29.1 µM (active). Moreover, the AC50 was 28.4 µM (active) in [17]; 17.1 µM (active) in experiment [18]; 30 µM (active) in experiment [11]; 83.2 µM (active) in experiment [12]; 24.3 µM (active) and 73.3 µM (active) in experiment [13]; 231 µM (active) in experiment [14]. In addition, the outcome in experiment [19], in experiment [12], in experiment [15] and in experiment [20] was inactive.

`COP(=S)(OC)Oc1ccc(Sc2ccc(OP(=S)(OC)OC)cc2)cc1`: in [1], the AC50 was 28.9 µM (active). Further, the outcome in experiment [2], in experiment [3], in experiment [4] and in experiment [5] was inactive.
